# In PMC5540273 (PLoS ONE, 2017):
# Tests used:
# Settings in all cases: concentration: 1 μM,replicates: in singlicate; n = 1
# TNNI3K = test system: TNNI3K
# TRKA = test system: T1, TRKA
# T1 construct: gene NTRK1
# TRKB = test system: TRKB
# TRKC = test system: T2, TRKC
# T2 construct: gene NTRK3
# TRPM6 = test system: TRPM6
# TSSK1B = test system: TSSK1B
# TSSK3 = test system: TSSK3
# TTK = test system: TTK
# TXK = test system: TXK
# [1] = test system: TYK2(JH1domain-catalytic)
# [2] = test system: TYK2(JH2domain-pseudokinase)
# TYRO3 = test system: TYRO3
# ULK1 = test system: ULK1
# ULK2 = test system: ULK2
# ULK3 = test system: ULK3
# VEGFR2 = test system: T3, VEGFR2
# T3 construct: gene KDR
# VPS34 = test system: T4, VPS34
# T4 construct: gene PIK3C3
# VRK2 = test system: VRK2
# WEE1 = test system: WEE1
# WEE2 = test system: WEE2
# 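Note: KINOMEscan kinase panel screen.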
Compound,%Inh (TNNI3K) [%],%Inh (TRKA) [%],%Inh (TRKB) [%],%Inh (TRKC) [%],%Inh (TRPM6) [%],%Inh (TSSK1B) [%],%Inh (TSSK3) [%],%Inh (TTK) [%],%Inh (TXK) [%],%Inh [1] [%],%Inh [2] [%],%Inh (TYRO3) [%],%Inh (ULK1) [%],%Inh (ULK2) [%],%Inh (ULK3) [%],%Inh (VEGFR2) [%],%Inh (VPS34) [%],%Inh (VRK2) [%],%Inh (WEE1) [%],%Inh (WEE2) [%]
Cc1ccc(CC(=O)N2CCc3cc(-c4cn(C)c5ncnc(N)c45)ccc32)cc1 [GSK2634758],0,10,34,29,5,6,13,0,8,0,17,0,11,35,6,0,0,19,0,0
CN(c1ccccc1CNc1nc(Nc2ccc3c(c2)CC(=O)N3)ncc1C(F)(F)F)S(C)(=O)=O,0,99.2,94.7,89,0,12,0,99.5,0,88,0,0,71,69,40,28,0,0,0,0
O=C(Nc1ccccc1)c1cccc(Oc2ccc3nccn3n2)c1,2,0,0,21,0,0,0,0,0,5,18,29,0,0,0,–,6,0,0,0
CN1CCN(CCNc2nc3cc(Oc4ccc(NC(=O)Nc5cc(C(F)(F)F)ccc5F)cc4)ccc3[nH]2)CC1.Cl.Cl [GW768504],0,0,0,0,0,8,0,41,0,0,0,0,0,0,0,58,17,0,8,2
O=C(Nc1cccc(Oc2ccc3nccn3n2)c1)Nc1cccc(C(F)(F)F)c1,66,76,35,55,0,13,0,0,22,9,1,0,0,0,3,–,14,0,0,9
O=C(NOCC1CC1)c1cc(Br)c(F)c(F)c1Nc1ccc(I)cc1Cl,0,1,20,0,0,0,9,0,0,0,0,0,0,0,10,0,0,0,0,0
CCN1CCN(CCCC(=O)Nc2n[nH]c3nc(-c4ccc(O)cc4)c(Br)cc23)CC1 [SB-731579],0,38,2,0,0,0,0,0,0,52,0,0,0,0,6,0,0,69,0,29
CSc1nccc(-c2c(-c3ccc(F)cc3)ncn2CCCN2CCOCC2)n1.Cl [SB-217146],0,0,0,0,10,0,0,0,0,13,22,0,12,36,14,7,16,30,0,1
O=C(NCC1CC1)c1ccc(-c2cc(C(=O)NC3CC3)ccc2F)cc1 [GW810445],0,14,0,0,0,0,0,12,0,19,2,0,1,0,3,0,16,19,0,0
CS(=O)(=O)Nc1ccc(-c2ccnc3[nH]ccc23)cc1 [GSK993273],7,91,48,39,27,17,26,60,0,99.6,24,0,64,10,95.4,48,31,0,5,0
Cn1ccc2ncnc(Oc3ccc(NC(=O)Nc4cccc(C(F)(F)F)c4)c(F)c3)c21,82,100,88,96.4,0,0,0,18,0,0,0,3,0,0,0,99.1,0,0,43,0
C[C@@H](Oc1cc(-n2cnc3cc(-c4ccncc4)ccc32)sc1C(N)=O)c1ccccc1Cl [GSK479719],29,66,52,50,0,34,13,2,0,25,46,15,32,3,18,40,32,0,1,0
Cn1ccc2ncnc(Oc3ccc(NC(=O)Nc4ccnc(C(F)(F)F)c4)c(Cl)c3)c21,58,5,0,27,0,0,0,0,0,0,0,0,0,0,0,98.5,0,0,0,30
CS(=O)(=O)c1cccc(CNc2nc(Nc3ccc4c(c3)[C@@H]3C[C@@H]4CNC3=O)ncc2C(F)(F)F)c1,0,99.2,96.8,90.4,0,0,6,99.8,28,94.7,0,0,89,77,99.9,98.1,0,37,2,30
CC(=O)Nc1nc2cnc(Nc3cc(NC(=O)c4cccc(CC(C)(C)C#N)c4)ccc3C)nc2s1,57,0,0,7,2,19,1,12,1,0,28,0,30,0,11,63,11,0,0,15
Cc1cccc(-c2nc(Nc3ccncc3)c3sccc3n2)n1 [GW869641],7,6,6,5,38,0,24,27,0,20,75,0,43,29,45,35,32,39,20,11
Cl.Nc1n[nH]c2cc(-c3ccccn3)ccc12 [GSK2189892],0,23,0,0,0,0,8,14,0,0,0,0,50,47,0,0,10,0,4,0

Compound,%Inh (TNNI3K) [%],%Inh (TRKA) [%],%Inh (TRKB) [%],%Inh (TRKC) [%],%Inh (TRPM6) [%],%Inh (TSSK1B) [%],%Inh (TSSK3) [%],%Inh (TTK) [%],%Inh (TXK) [%],%Inh [1] [%],%Inh [2] [%],%Inh (TYRO3) [%],%Inh (ULK1) [%],%Inh (ULK2) [%],%Inh (ULK3) [%],%Inh (VEGFR2) [%],%Inh (VPS34) [%],%Inh (VRK2) [%],%Inh (WEE1) [%],%Inh (WEE2) [%]
C[C@@H]1CNc2c(sc3ccc4nc(-c5ccc(O)cc5)ccc4c23)C(=O)N1,1,7,0,0,0,0,4,9,7,74,23,0,38,63,24,11,9,17,17,0
C[C@@H](Oc1cc(-n2cnc3cc(-c4cnn(C)c4)ccc32)sc1C(N)=O)c1ccccc1Cl [GSK580432],24,100,73,50,0,14,16,25,44,45,0,11,14,10,11,61,74,0,26,5
Cn1cc(-c2cccc3c(N)c(C(N)=O)nnc23)cn1,5,24,0,0,35,0,0,1,0,19,80,0,23,14,21,13,46,1,3,18
CS(=O)c1ccc(-c2coc3ccc(-c4n[nH]c(=O)o4)cc23)cc1 (stereo not drawn),0,26,0,39,0,0,0,0,4,9,47,0,35,0,0,17,94.3,0,2,16
COC(=O)Nc1nc2cc(Oc3ccc(NC(=O)Nc4cc(C(F)(F)F)ccc4Cl)cc3)ccc2[nH]1.Cl [GW697465],88,100,99.7,99.8,0,0,10,1,0,14,30,3,17,0,10,64,35,4,8,11
CN(c1ccc2c(c1)nc(NCc1ccc(F)cc1)n2C)c1ccnc(Nc2ccc(CS(C)(=O)=O)cc2)n1.Cl [GW813244],11,0,7,0,24,0,4,0,80,36,12,4,28,13,21,98.3,30,6,0,7
COc1cc(Nc2nccc(N3CCC(NC(=O)c4cccc(C#N)c4)C3)n2)cc(OC)c1OC (stereo not drawn) [GSK1379751],14,60,53,64,0,10,7,0,9,72,55,0,12,0,96.7,0,0,0,0,0
CN(c1cccc(CNc2nc(Nc3ccc4c(c3)CC(=O)N4)ncc2C(F)(F)F)c1)S(C)(=O)=O,0,98.3,93.5,79,0,0,15,97.5,0,58,0,0,72,45,40,37,0,12,0,0
Cc1nnc(-c2ccc3occ(-c4ccc(S(C)=O)cc4)c3n2)o1 (stereo not drawn),0,0,0,0,0,0,0,8,0,0,0,0,0,0,0,0,17,0,0,21
Cn1ccc2ncnc(Oc3ccc(NC(=O)Nc4cncc(C(F)(F)F)c4)c(Cl)c3)c21,61,51,55,88,0,0,0,0,0,0,0,0,0,0,99.9,98.5,0,0,0,7
O=C(Nc1cccc(C(F)(F)F)c1)c1cccc(Oc2ccc3nccn3n2)c1,35,0,22,50,0,0,16,0,7,23,44,2,2,10,23,–,35,0,13,7
CC(C)c1nc(-c2cccc(NS(=O)(=O)c3ccccc3)c2)c(-c2ccnc(Nc3ccc4c(c3)CN(C)CC4)n2)s1 [GSK1649598],85,65,41,0,68,16,0,23,71,55,28,79,42,67,48,90.1,0,0,0,0
Cc1ccn2nc(-c3ccc(F)cc3)c(-c3ccncc3)c2c1.Cl [GW457859],0,6,39,24,14,0,0,0,20,26,25,0,0,0,0,19,51,0,7,0
COc1cc2nccc(Nc3ccc(Oc4ccccc4)cc3)c2cc1OC.Cl [GI261656],0,11,6,6,58,0,11,0,19,4,12,0,0,0,0,23,10,5,0,0
C[C@@H]1CCN(C(=O)N2CCCC2)C[C@@H]1N(C)c1ncnc2[nH]ccc12,18,85,55,26,4,5,4,89,4,100,0,0,36,46,70,49,0,0,0,0
OCCn1cc(-c2cnc3nnn(Cc4ccc5ncccc5c4)c3n2)cn1,0,0,0,0,0,0,0,0,0,0,0,0,0,0,0,0,17,0,0,0
